Jurkat NFkB inh – inhibitors of the PMA/ionomycin-induced NF-kB reporter in Jurkat cells | PMA/ionomycin-induced NF-kB luciferase reporter, luminescence | inhibition, % at 4 µM | actives 0.53% (n = 330,000) | AID 435003; in the data active = inhibition above about 50%
697 NFkB inh – inhibitors of the PMA/ionomycin-induced NF-kB reporter in 697 B cells. actives 0.33% (n = 330,000). AID 435022. inhibition, % at 4 µM. 697 B-cell NF-kB luciferase reporter, 16 h; in the data active = inhibition above about 35%
Gli-Sufu block – antagonists of Gli-Sufu signaling | inhibition, % at 5 µM | AID 588413 | Sufu-KO-LIGHT fibroblasts, Gli luciferase reporter luminescence | actives 0.74% (n = 340,000);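 active = inhibition above about 55%, limit read from the data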;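 also: 0% = DMSO-treated cells and 100% = wells with medium but no cells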
Beta cell apopt – blocks beta cell apoptosis; INS-1E cytokine-induced death, ATP luminescence, 48 h; percent of positive-control rescue, neutral wells zero; protection from apoptosis, % (concentration not given with the values); actives 0.8% (n = 300,000);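 active = Every replicate reaches about 75%, or at least half do and their mean reaches it too, limit read from the data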;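 also: 0% = cytokine-treated negative control wells and 100% = positive control rescue; higher means more ATP so stronger rescue from cytokine killing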
Gli antag conf – confirmation of Gli-SUFU pathway antagonists. actives 40% (n = 2,500). Sufu-KO-LIGHT cells, Gli luciferase reporter, luminescence. inhibition, % at 5 µM. shares compounds with Gli-Sufu block;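 active = mean inhibition at 5 µM reaching about 45%, limit read from the data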;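 also: plate controls were DMSO-treated cells for no effect and wells lacking cells for full effect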
Gli cytotox – cytotoxic in Gli-SUFU antagonist counter-screen; cytotoxicity, % at 5 µM; actives 32% (n = 2,500); shares compounds with Gli-Sufu block; Sufu-KO-LIGHT cells cytotoxicity, ATP luminescence;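 active = mean cytotoxicity at 5 µM above about 25%, limit read from the data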;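 also: cells exposed to compound overnight for roughly 16 to 18 hours; plate controls were DMSO wells with cells for no effect and medium without cells for full effect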
Wnt3a cs – Wnt3a reporter inhibition counter-screen. shares compounds with Gli-Sufu block. Wnt-LIGHT cells, Wnt3a-driven luciferase reporter, luminescence. inhibition, % at 6.25 µM. actives 20% (n = 2,500). AID 651995;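 active = mean inhibition above about 25%, limit read from the data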
* = called active by the depositor; x = no result given. Most compounds without a hit are left out; they make up all but 1.8% or so of the library.

SMILES	Jurkat NFkB inh	697 NFkB inh	Gli-Sufu block	Beta cell apopt	Gli antag conf	Gli cytotox	Wnt3a cs
CN1CCN(CCC(=O)Nc2ccc(Br)cc2)CC1	-15.2	-5.5	84.4*	-11.0	11.2	16.1	-15.8
O=C(COc1ccc(Br)cc1Br)NC(=O)NC1CCCC1	-73.2	-66.5	-42.8	-2.3	x	x	x
Cc1cccc(N/C=C/C(=O)c2ccc(Cl)cc2)c1	-136.4	-154.0	-125.2	-1.3	x	x	x
Cc1csc(-c2cccnc2)n1	-1.7	-12.4	98.7*	-3.2	13.7	-5.7	16.4
CCOCc1nnc(NC(=O)c2c(-c3ccccc3)noc2C)s1	12.3	6.0	-15.2	x	x	x	x
Cn1c(CC2C(=O)Nc3ccc(Br)cc32)nc2ccccc2c1=O (stereo not drawn)	6.7	-0.3	-16.0	-6.2	x	x	x
COCCOc1nc2c(c(=O)n(C)c(=O)n2C)n1Cc1cccc(OC)c1	-19.8	-88.1	51.8	x	44.3	20.6	22.8
CN(C)c1ccc(NC(=O)CN2CCC(NC(=O)C3CCCCC3)CC2)cc1	-0.5	-7.0	-8.9	1.6	x	x	x
COc1ccccc1NS(=O)(=O)c1cc(-c2cnc(C3CC3)o2)ccc1C	29.3	-56.7	13.1	6.5	x	x	x
CN(C)S(=O)(=O)c1cc(NC(=O)CNCc2ccccc2)ccc1Cl	-9.4	1.3	-19.6	0.1	x	x	x
CCc1nnc(NC(=O)c2cc(-c3ccco3)nc3ccccc23)s1	6.2	19.2	61.2*	-5.3	9.5	10.8	-5.2
COc1cc(CCNC(=O)c2ccccc2NC(=O)C2=C(C)OCCS2)cc(OC)c1OC	-12.2	-8.1	98.8*	1.1	18.5	-1.0	12.4
CC(C)Oc1ccc(C(=O)N2CCCC2C(=O)O)cc1 (stereo not drawn)	-6.9	-1.7	28.6	-2.5	x	x	x
O=C(CSCc1ccccc1)N1CCN(S(=O)(=O)c2ccc(F)cc2)CC1	4.6	-22.8	-3.7	1.7	x	x	x
N=c1c2c(n(Cc3ccc(F)cc3)c3c1CCC3)CCCC2	13.2	6.1	66.1*	23.2	69.4*	24.7	15.1
CCCN(CCC)S(=O)(=O)c1ccc(C(=O)OCCN2C(=O)c3cccc4c(N5CCOCC5)ccc(c34)C2=O)cc1	0.9	-26.6	-2.4	0.9	x	x	x
C=C(C)COc1ccc(-c2nc(N)nc(C(F)(F)F)c2-c2ccc(OC)cc2)c(O)c1	22.1	0.3	-3.0	-1.9	x	x	x
CCC[N+]1(CC#CCC(c2ccccc2)c2ccccc2)CCCCC1	34.5	2.9	84.2*	104.9*	87.7*	49.0*	36.0*
CC(C)(C)NS(=O)(=O)c1cc2c3c(c1)CCN3C(=O)CC2	3.2	-23.6	-3.6	-2.4	x	x	x
CSc1nc2c(c(C(F)(F)F)n1)CC(C)CC2 (stereo not drawn)	15.7	21.3	99.0*	3.7	3.1	-0.1	-10.8
CC(=O)Nc1sc2c(c1C(c1ccc(Cl)cc1)N1CCOCC1)CCCC2 (stereo not drawn)	-3.5	-7.5	6.7	6.0	x	x	x
CC(C)C(=O)Nc1cccc(-c2nc3ccccc3o2)c1	-8.7	-15.8	-60.8	1.4	x	x	x
CC(C)CN(C(=O)COC(=O)CCc1c[nH]c2ccccc12)c1c(N)n(Cc2ccccc2)c(=O)[nH]c1=O	-2.5	11.8	-9.8	-2.7	x	x	x
CCOC(=O)C1=NN(C(=O)Nc2cccc(C(F)(F)F)c2)C2C(=O)N(c3cccc(C(F)(F)F)c3)C(=O)C12 (stereo not drawn)	-15.9	17.7	70.5*	2.4	24.5	-9.1	6.8
COc1cc(C2C(S(=O)(=O)c3ccccc3)CON2C)ccc1OCc1ccc(F)cc1 (stereo not drawn)	-26.9	-10.8	1.3	x	x	x	x
SMILES	Jurkat NFkB inh	697 NFkB inh	Gli-Sufu block	Beta cell apopt	Gli antag conf	Gli cytotox	Wnt3a cs
Cc1ccccc1CNC(=O)CN1C(=O)c2ccccc2S1(=O)=O	4.4	14.6	-11.1	-2.0	x	x	x
Cc1cc(N/N=C/c2ccc(O)cc2O)nc(-n2nc(C)cc2C)n1	x	x	87.9*	98.9*	59.6*	27.0*	-35.0
CCc1ccccc1NC(=O)C/C(C)=N/NC(=O)COc1ccccc1C	-9.4	5.6	5.7	3.0	x	x	x
Cn1c(N)c(N2CCCCC2)c(=O)n(CC(=O)Nc2cccc(C#N)c2)c1=O	9.5	1.9	1.0	0.8	x	x	x
CCOc1ccc(-n2c(-c3ccccc3)c[n+]3c2CCC3)cc1	41.7	1.7	84.6*	104.1*	87.9*	33.0*	41.3*
CC(=O)c1cnc(N2CCCCC2)nc1C	-1.9	-10.1	56.4*	0.9	5.4	28.8*	-0.2
COc1cc(CNC(=O)c2ccccc2NC(=O)C2=C(C)OCCS2)cc(OC)c1OC	7.8	11.9	90.9*	-0.8	17.2	0.0	-18.7
CCN(CC)C1=CC(=[N+]2CCCC2)CC(C)(C)C1	46.0	-0.8	79.4*	46.1	81.7*	31.6*	47.8*
CCCCOC(=O)Nc1nnc(SCCOc2ccc(C)cc2)s1	4.9	-3.3	-4.4	-5.1	x	x	x
CSc1ccc(C2(O)Cc3cccc[n+]3C2c2ccccc2)cc1 (stereo not drawn)	2.8	-1.4	55.8*	4.1	17.3	10.9	-29.5
COc1ccc(CC2(CO)CCN(CC3=Cc4cc(Cl)ccc4OC3)CC2)cc1	34.9	-16.5	57.4*	115.3*	59.7*	14.0	-27.8
C=CCN=C(NC#N)SCC(=O)NC(C)(C)C	-6.0	6.5	4.1	-1.1	x	x	x
COc1ccc(NS(=O)(=O)c2ccc(OC)c(N(C)S(=O)(=O)c3ccc(Cl)cc3)c2)cc1	13.1	-48.0	74.2*	101.3*	42.6	39.4*	-34.8
CSc1ccc(/C=C/C(=O)OCC(=O)N2CCCCCC2)cc1	17.3	4.6	-3.7	-5.0	x	x	x
COCCn1c(C)cc(C2=NNC(=Nc3ccc(Cl)cc3Cl)SC2)c1C	-5.4	17.6	-2.9	-0.4	x	x	x
Cc1ccc(NC(=O)c2c(C)noc2-c2snnc2C)cc1	16.1	19.2	-2.8	-3.0	x	x	x
Cc1cccc(CCN2C(N(C)C)=NC[C@@H]2CC(C)C)c1	0.4	-12.5	54.3	-0.6	56.3*	15.6	16.6
NC(=O)CC(NC(=O)c1ccccc1)c1ccc(N2CCC(Cc3ccccc3)CC2)c([N+](=O)[O-])c1 (stereo not drawn)	34.0	18.5	63.0*	-31.1	54.4*	27.1*	10.9
COc1ccccc1CNC(=O)CC(C)C	7.6	12.9	1.4	x	x	x	x
Cc1oc(C)c2c(=O)ccc3c(c12)OC(N)=C(C#N)C3c1ccccc1 (stereo not drawn)	-7.5	-22.0	8.3	x	x	x	x
FC(F)Sc1ccc(-n2cc(-c3ccccc3)[n+]3c2CCC3)cc1	10.5	-10.7	60.5*	20.5	58.6*	36.3*	-24.3
Cn1c2ccccc2c(=O)c2cc(C#CC3(O)CCCCC3)ccc21	-81.3	-151.8	-1.7	9.3	x	x	x
CC1CN(c2oc(COc3ccc(Cl)cc3Cl)nc2C#N)CC(C)O1 (stereo not drawn)	8.6	-16.8	8.0	-9.4	x	x	x
c1ccc(-c2cn(-c3ccccc3)c3[n+]2CCCS3)cc1	7.5	-20.0	68.2*	22.9	68.7*	33.4*	33.4*

Bioassay records (PubChem BioAssay)
